Several values for one entry are separate records, joined by “and”; a condition that tells them apart may be missing. Equal values may be shown once. Inconclusive results are not listed. Entries that show only a call come without a potency. Activity calls are given as the source filed them. Unless noted, calls follow the shape of the full dose curve.
What was measured:
[1] = Nuclear factor erythroid 2-related factor 2/antioxidant responsive element (Nrf2/ARE) small molecule agonists: luciferase reporter gene qHTS assay in human keratinocytes (AID 1919969); also: nearly all actives have a fitted effect of over 35% in size; also: potency is read from the fitted curve at half-maximal effect
[2] = target: Gonadotropin-releasing hormone receptor (Homo sapiens) (UniProt P30968); experiment: Human gonadotropin-releasing hormone receptor (GnRHR) small molecule agonists, calcium flux assay in GnRHR-HEK293 cells (AID 1920063); also: nearly all actives have a fitted effect of over 35% in size
How it was run: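 We seeded human GnRHR-expressing HEK293 cells for 18 hours, loaded them with calcium dye for an hour at 37 C, added test compounds, and recorded fluorescence intensity kinetically for three minutes.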

[3] = target: KiSS-1 receptor (Homo sapiens) (UniProt Q969F8); experiment: Human kisspeptin (KISS1R) small molecule agonists, calcium flux assay in KISS1R-HEK293 cells (AID 1920064; active = well fitted activation curve with a large enough effect in the repeat runs)
How it was run: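 Kinetic calcium assay, 1 s sampling over 3 min at Ex/Em 480/540, in HEK293 cells engineered with human KISS1R; compounds delivered in DMSO after 1 h dye loading.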

[4] = G protein-coupled receptor (GPCR) small molecule agonists, calcium flux assay: HEK293 wild type cell line counter screen (AID 1920065)
How it was run: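 Calcium-sensitive dye, loaded 1 h at 37 C into cells cultured 18 h, reports compound-evoked calcium release as fluorescence (Ex/Em 480/540), measured over 3 min. Agonist mode; 15-point titrations, triplicate.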

[5] = p53 small molecule agonists, cell-based qHTS assay with human liver microsomes: qHTS cell viability counter screen (AID 1963579); also: nearly all actives have a fitted effect of over 45% in size
How it was run: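 Tox21 library compounds, delivered from DMSO stocks, were tested on p53RE-bla cells together with 0.5 mg/mL human liver microsomes and 0.5 mg/mL NADPH (final) over 16 h at 37 C; CellTiter-Glo luminescence served as the cytotoxicity measure.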

[6] = p53 small molecule agonists, cell-based qHTS assay with rat liver microsomes: qHTS cell viability counter screen (AID 1963580); also: nearly all actives have a fitted effect of over 45% in size
How it was run: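 In HCT-116 cells carrying a p53 response element-bla reporter, compounds were metabolically activated in situ by rat liver microsomes with NADPH over 16 h. Cell ATP content then served as the cytotoxicity measure.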

[7] = p53 small molecule agonists, cell-based qHTS assay: qHTS cell viability counter screen (AID 1963581); also: nearly all actives have a fitted effect of over 45% in size
How it was run: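 Following 5 h attachment, HCT-116 p53RE-bla cells took up compound for 16 h at 37 C; the reporter was read with B/G FRET substrate (2 h RT), and viability then via CellTiter-Glo ATP luminescence.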

[8] = target: Beta-2 adrenergic receptor (Homo sapiens) (UniProt P07550); experiment: Adrenergic beta2 receptor (ADRB2) small molecule antagonists, cell-based qHTS assay (AID 1963592); also: series mostly up to about 92 µM; nearly all actives have a fitted effect of over 50% in size
How it was run: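 Cells (CHO, stable ADRB2 overexpression) incubated 18-20hr at 37C; compounds added from DMSO; agonist mix (1nM isoproterenol, 100uM IBMX, 25uM Ro-20-1724) added; 0.5hr RT; d2-cAMP and anti-cAMP-cryptate added; 1hr RT; 665/615 nm read.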

[9] = target: Beta-2 adrenergic receptor (Homo sapiens) (UniProt P07550); experiment: Adrenergic beta2 receptor (ADRB2) small molecule agonists, cell-based qHTS assay (AID 1963593);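 also: CHO cells stably overexpressing human ADRB2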
How it was run: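 CHO cells stably over-expressing ADRB2 were plated overnight at 37C, then dosed with compounds plus a stimulation mix containing 100uM IBMX and 25uM Ro-20-1724 for 0.5hr at room temperature. cAMP was measured by HTRF competition, 1hr.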

[10] = target: D(2) dopamine receptor (Homo sapiens) (UniProt P14416); experiment: Dopamine D2 receptor (DRD2) small molecule agonists, cell-based qHTS assay (AID 1963594); also: nearly all actives have a fitted effect of over 35% in size
How it was run: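 HEK293 cells stably expressing DRD2 were cultured 24 h at 37 C, then given Ro20-1724 (0.1 mM final) and compounds for 10 min at room temperature. NKH477 (200nM) was then added for 30 min. cAMP was read by HTRF.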

[11] = target: 5-hydroxytryptamine receptor 2A (Homo sapiens) (UniProt P28223); experiment: 5-hydroxytryptamine receptor 2A (HTR2A) small molecule antagonists, cell-based qHTS assay (AID 1963586); also: nearly all actives have a fitted effect of over 45% in size; also: potency is read from the fitted curve at half-maximal effect
How it was run: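 Antagonist-mode intracellular calcium assay: DOI (4 nM) added after 5 min compound pre-incubation at room temperature to dye-loaded HTR2A-CHO cells. Fluorescence followed for 3 min, sampled every second.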

[12] = target: 5-hydroxytryptamine receptor 2A (Homo sapiens) (UniProt P28223); experiment: 5-hydroxytryptamine receptor 2A (HTR2A) small molecule agonists, cell-based qHTS assay (AID 1963587); also: nearly all actives have a fitted effect of over 30% in size
How it was run: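 HTR2A-CHO cells, plated 18 h at 37 C/5% CO2, dye-loaded 1 h at 37 C; compounds in DMSO added by pin tool (agonist mode). Intracellular calcium flux read as kinetic fluorescence on FDSS over 2 min at 1 s intervals.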

[13] = target: Muscarinic acetylcholine receptor M1 (Homo sapiens) (UniProt P11229); experiment: Cholinergic receptor muscarinic 1 (CHRM1) small molecule agonists, cell-based qHTS assay (AID 1963589); also: nearly all actives have a fitted effect of over 35% in size
How it was run: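 Measures agonist-induced intracellular calcium rise. Stable human CHRM1 CHO line, 1 h dye load at 37 C, compounds from DMSO, kinetic fluorescence read.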

[14] = cAMP Responsive Elements (CRE) small molecule agonists, cell-based qHTS assay (AID 1963590); also: potency is read from the fitted curve at half-maximal effect
How it was run: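 A CRE-responsive beta-lactamase reporter in HEK 293T cells was used. Treatment ran 3 h at 37 C; detection used LiveBLAzer B/G FRET substrate for 2 h at room temperature.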

[15] = cAMP Responsive Elements (CRE) small molecule antagonists, cell-based qHTS assay (AID 1963591; active = well fitted inhibition curve with a large enough effect in the signal ratio in the repeat runs, not every such curve was filed as active; the % refers to the signal ratio)
How it was run: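 HEK293T cells carrying a CRE-driven beta-lactamase reporter receive compound and NKH477 (0.25 uM final) for 3 h. Fluorescence from LiveBLAzer B/G FRET substrate is read after 2 h at room temperature.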

[16] = target: D(2) dopamine receptor (Homo sapiens) (UniProt P14416); experiment: Dopamine D2 receptor (DRD2) small molecule antagonists, cell-based qHTS assay (AID 1963595; active = well fitted inhibition curve with a large enough effect in the signal ratio in the repeat runs, with a control signal flat; the % refers to the signal ratio; also: potency is read from the fitted curve at half-maximal effect)
How it was run: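 HEK293 cells stably expressing DRD2 were preincubated with 0.1 mM Ro20-1724, then with compound for 10 min at room temperature. Cells were stimulated with 200 nM NKH477 plus 12 nM quinpirole for 30 min, and cAMP was read by HTRF.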

[17] = target: Muscarinic acetylcholine receptor M1 (Homo sapiens) (UniProt P11229); experiment: Cholinergic receptor muscarinic 1 (CHRM1) small molecule antagonists, cell-based qHTS assay (AID 1963588); also: nearly all actives have a fitted effect of over 40% in size
How it was run: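 CHRM1-CHO calcium-flux assay, antagonist mode. Cells were seeded 18 h, dye-loaded 1 h at 37 C and given compound for 5 min at RT, then acetylcholine was added at 50nM. FDSS fluorescence was read 3 min; 15 concentrations, three runs.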

[18] = p53 small molecule agonists, cell-based qHTS assay with human liver microsomes (AID 1963577);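 also: p53 response element beta-lactamase reporter cells with liver microsomes plus NADPH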
How it was run: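 Metabolically competent format: test substances, human liver microsomes and NADPH (both 0.5 mg/mL final) incubated with p53RE-bla cells 16 h at 37 C. Beta-lactamase reporter signal then quantified by fluorescence.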

[19] = p53 small molecule agonists, cell-based qHTS assay with rat liver microsomes (AID 1963578)
How it was run: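 Each plate received p53RE-bla cells, then compound, then rat liver microsomes and NADPH (both 0.5 mg/mL final). Plates were held 16 h at 37 C, and beta-lactamase activity was detected with LiveBLAzer over 2 h.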

[20] = p53 small molecule agonists, cell-based qHTS assay (AID 1963582; active = well fitted activation curve with a large enough effect in the signal ratio in the repeat runs, not every such curve was filed as active; the % refers to the signal ratio)
How it was run: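 In this cell-based concentration-response screen, a p53 response element drives beta-lactamase; cells received DMSO-borne compounds after 5 h culture and were incubated a further 16 h before FRET substrate development.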

D(2) dopamine receptor (Homo sapiens), sequence (P14416 whole entry, looked up): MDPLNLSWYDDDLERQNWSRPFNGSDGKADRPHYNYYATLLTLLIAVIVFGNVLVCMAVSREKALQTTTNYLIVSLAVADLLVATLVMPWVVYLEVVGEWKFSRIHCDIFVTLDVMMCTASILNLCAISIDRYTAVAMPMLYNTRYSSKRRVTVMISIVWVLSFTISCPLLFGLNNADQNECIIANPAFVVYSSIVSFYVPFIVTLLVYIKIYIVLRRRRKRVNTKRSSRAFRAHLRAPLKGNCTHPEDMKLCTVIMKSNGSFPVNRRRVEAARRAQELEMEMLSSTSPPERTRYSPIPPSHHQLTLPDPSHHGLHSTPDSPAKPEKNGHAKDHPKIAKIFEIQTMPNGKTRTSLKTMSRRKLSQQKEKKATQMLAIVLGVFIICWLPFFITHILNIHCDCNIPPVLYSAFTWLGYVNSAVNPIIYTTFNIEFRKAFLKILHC
5-hydroxytryptamine receptor 2A (Homo sapiens), sequence (P28223 whole entry, looked up): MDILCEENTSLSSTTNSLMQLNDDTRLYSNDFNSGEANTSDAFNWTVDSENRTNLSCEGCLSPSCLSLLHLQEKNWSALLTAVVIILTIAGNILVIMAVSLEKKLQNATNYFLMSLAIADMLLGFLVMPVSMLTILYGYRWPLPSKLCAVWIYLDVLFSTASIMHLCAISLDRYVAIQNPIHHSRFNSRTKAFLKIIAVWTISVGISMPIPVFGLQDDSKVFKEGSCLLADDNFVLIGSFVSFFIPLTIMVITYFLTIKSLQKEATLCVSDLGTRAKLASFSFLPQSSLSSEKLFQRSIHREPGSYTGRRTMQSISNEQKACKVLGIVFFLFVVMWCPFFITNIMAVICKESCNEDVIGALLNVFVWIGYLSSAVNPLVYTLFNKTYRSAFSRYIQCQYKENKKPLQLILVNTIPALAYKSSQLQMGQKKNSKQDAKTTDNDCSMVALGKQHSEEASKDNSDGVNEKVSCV
KiSS-1 receptor (Homo sapiens), sequence (Q969F8 whole entry, looked up): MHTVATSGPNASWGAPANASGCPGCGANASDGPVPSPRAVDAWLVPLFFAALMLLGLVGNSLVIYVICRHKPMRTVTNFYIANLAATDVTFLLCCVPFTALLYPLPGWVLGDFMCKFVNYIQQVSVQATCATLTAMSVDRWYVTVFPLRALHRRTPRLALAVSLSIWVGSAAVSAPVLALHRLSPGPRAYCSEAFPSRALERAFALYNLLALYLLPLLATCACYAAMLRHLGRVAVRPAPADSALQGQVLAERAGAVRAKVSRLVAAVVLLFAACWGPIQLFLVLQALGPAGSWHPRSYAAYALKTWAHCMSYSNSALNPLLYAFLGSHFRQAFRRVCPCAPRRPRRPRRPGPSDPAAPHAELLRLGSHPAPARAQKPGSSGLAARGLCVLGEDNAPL
Gonadotropin-releasing hormone receptor (Homo sapiens), sequence (P30968 whole entry, looked up): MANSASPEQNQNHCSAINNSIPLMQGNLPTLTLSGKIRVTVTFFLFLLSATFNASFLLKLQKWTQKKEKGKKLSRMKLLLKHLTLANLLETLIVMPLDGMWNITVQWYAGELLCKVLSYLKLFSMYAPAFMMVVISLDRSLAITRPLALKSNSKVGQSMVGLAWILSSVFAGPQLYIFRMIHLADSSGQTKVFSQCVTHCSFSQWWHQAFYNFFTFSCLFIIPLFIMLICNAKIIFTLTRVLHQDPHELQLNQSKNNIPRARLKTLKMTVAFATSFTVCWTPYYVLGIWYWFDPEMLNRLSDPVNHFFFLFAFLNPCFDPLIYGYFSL
Beta-2 adrenergic receptor (Homo sapiens), sequence (P07550 whole entry, looked up): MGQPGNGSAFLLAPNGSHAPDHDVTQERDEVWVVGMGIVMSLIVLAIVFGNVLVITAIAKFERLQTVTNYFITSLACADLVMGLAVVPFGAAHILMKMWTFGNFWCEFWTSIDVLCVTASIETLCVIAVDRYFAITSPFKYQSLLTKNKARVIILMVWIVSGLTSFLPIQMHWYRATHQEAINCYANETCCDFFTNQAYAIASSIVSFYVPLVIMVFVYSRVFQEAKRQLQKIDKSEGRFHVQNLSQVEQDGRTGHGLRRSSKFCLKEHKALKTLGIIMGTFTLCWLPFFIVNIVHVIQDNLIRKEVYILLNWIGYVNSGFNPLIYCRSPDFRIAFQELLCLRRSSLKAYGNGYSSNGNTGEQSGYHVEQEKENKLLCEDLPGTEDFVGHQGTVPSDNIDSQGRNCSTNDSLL
Muscarinic acetylcholine receptor M1 (Homo sapiens), sequence (P11229 whole entry, looked up): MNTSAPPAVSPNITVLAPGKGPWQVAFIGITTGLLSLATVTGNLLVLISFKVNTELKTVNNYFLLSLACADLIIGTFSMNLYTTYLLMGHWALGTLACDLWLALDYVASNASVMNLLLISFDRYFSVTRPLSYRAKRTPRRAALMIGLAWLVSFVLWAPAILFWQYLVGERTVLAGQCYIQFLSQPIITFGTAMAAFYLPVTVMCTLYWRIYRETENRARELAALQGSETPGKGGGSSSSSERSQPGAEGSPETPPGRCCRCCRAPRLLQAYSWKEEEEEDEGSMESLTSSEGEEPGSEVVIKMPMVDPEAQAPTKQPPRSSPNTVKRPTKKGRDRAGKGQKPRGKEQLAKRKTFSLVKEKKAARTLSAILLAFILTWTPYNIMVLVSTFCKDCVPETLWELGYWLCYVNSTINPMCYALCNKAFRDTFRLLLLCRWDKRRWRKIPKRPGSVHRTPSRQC

| SMILES | Potency [1] | Potency [2] | Potency [3] | Potency [4] | Potency [5] | Potency [6] | Potency [7] | Potency [8] | Potency [9] | Potency [10] | Potency [11] | Potency [12] | Potency [13] | Potency [14] | Potency [15] | Potency [16] | Potency [17] | Potency [18] | Potency [19] | Potency [20] |
| --- | --- | --- | --- | --- | --- | --- | --- | --- | --- | --- | --- | --- | --- | --- | --- | --- | --- | --- | --- | --- |
| c1ccc2c(c1)cc1ccc3cccc4ccc2c1c34 | inactive | inactive | inactive | inactive | inactive | inactive | inactive | inactive | inactive | inactive | – | – | – | – | – | – | – | – | – | – |
| O=C(Nc1ccccc1)c1ccccc1I | inactive | inactive | inactive | inactive | – | inactive | inactive | inactive | – | inactive | inactive | inactive | inactive | inactive | inactive | inactive | – | – | – | – |
| CCOP(=S)(OCC)Oc1cc(Cl)c(Br)cc1Cl | 61.1 µM (active) | inactive | inactive | – | – | inactive | – | inactive | – | inactive | inactive | inactive | inactive | – | – | inactive | inactive | – | – | – |
| CCCCNC(=O)OCC#CI | 24.2 µM (active) and 24.3 µM (active) | – | inactive | inactive | inactive | inactive | inactive | inactive | inactive | inactive | inactive | – | inactive | – | – | 68.6 µM (active) | inactive | inactive | inactive | – |
| CC(=O)c1cc(C(C)(C)C)cc2c1CCC2(C)C | inactive | inactive | inactive | inactive | – | inactive | inactive | inactive | inactive | inactive | inactive | inactive | inactive | inactive | inactive | inactive | inactive | – | – | inactive |
| CCCN(CCC)c1c([N+](=O)[O-])cc(C(F)(F)F)cc1[N+](=O)[O-] | 19.3 µM (active) and 61.1 µM (active) | inactive | inactive | – | inactive | inactive | inactive | inactive | inactive | inactive | inactive | – | inactive | inactive | inactive | inactive | inactive | – | – | – |
| COc1ccc(Cc2nccc3cc(OC)c(OC)cc23)cc1OC | inactive | inactive | inactive | – | inactive | inactive | inactive | – | inactive | inactive | – | – | – | 11.9 µM (active) | inactive | inactive | – | inactive | inactive | – |
| CCOc1cc(Oc2ccc(C(F)(F)F)cc2Cl)ccc1[N+](=O)[O-] | inactive | inactive | – | inactive | inactive | inactive | inactive | inactive | – | inactive | inactive | inactive | inactive | – | – | – | inactive | – | inactive | inactive |
| CC[C@H]1C[C@@H]2C[C@H]3c4[nH]c5ccc(OC)cc5c4CCN(C2)[C@@H]13 | 67.4 µM (active) | inactive | inactive | – | – | inactive | – | – | – | inactive | 0.293 µM (active) | inactive | inactive | – | – | inactive | inactive | inactive | inactive | inactive |

Source: PubChem BioAssay (Tox21)
